Measurements from PubChem BioAssay (Tox21).
Records with an inconclusive call do not appear. Calls of active or inactive are those of the source. Unless noted, calls follow the shape of the dose curve; as a rule, active = well fitted curve in the direction sought with a large enough effect in the repeat runs; inconclusive = weak or mixed curves; inactive = no such curve, though single readings can be large; an effect the other way counts as inactive or inconclusive.

What was measured:
[1] = qHTS assay to identify small molecule agonists of the vitamin D receptor (VDR) signaling pathway - cell viability counter screen (AID 743224); also: series mostly up to about 63 µM; nearly all actives have a fitted effect of over 50% in size
Outline: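 VDR-bla cell line, quantitative HTS format; 16 h compound incubation (37C, 5% CO2); ATP-based CellTiter-Glo luminescence measured in the reporter assay wells.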

[2] = qHTS assay to identify small molecule antagonists of the vitamin D receptor (VDR) signaling pathway - cell viability counter screen (AID 743225); also: nearly all actives have a fitted effect of over 50% in size
Outline: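 Read-out: CellTiter-Glo luminescence measured 30 min after reagent addition at room temperature. Cells were VDR-bla HEK 293T exposed 16 h at 37C, 5% CO2, to compound with 3 nM final calcitriol agonist.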

[3] = qHTS assay to identify small molecule agonists of the NFkB signaling pathway (AID 1159509; active = well fitted curve in the direction sought with a large enough effect in the signal ratio in the repeat runs, not every such curve was filed as active; the % refers to the signal ratio; also: series mostly up to about 61 µM)
Outline: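 NFkB-bla ME-180 cells carry a beta-lactamase reporter under an NF-kB response element. They were plated overnight, then exposed to compounds for 5 h at 37 C. Read-out is LiveBLAzer FRET after 1.5 hr at room temperature (405 nm excitation; 460/530 nm emission).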

[4] = qHTS assay to identify small molecule agonists of the NFkB signaling pathway - cell viability counter screen (AID 1159515; calls by dose curve; also: series mostly up to about 61 µM; nearly all actives have a fitted effect of over 55% in size)
Outline: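 Viability in NFkB-bla ME-180 cells was measured by CellTiter-Glo luminescence, 30 min room temperature, in wells already treated 5 hr with compounds and read for reporter FRET.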

[5] = qHTS assay to identify small molecule agonists of the endoplasmic reticulum stress response signaling pathway (AID 1159516; active = well fitted activation curve with a large enough effect in the signal ratio in the repeat runs, not every such curve was filed as active; the % refers to the signal ratio)
Outline: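 ER stress element reporter (bla) in HeLa. 1,500 cells/well, overnight attachment; 5 hr compound; 2 hr RT substrate; dual-emission fluorescence.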

[6] = qHTS assay to identify small molecule agonists of the endoplasmic reticulum stress response signaling pathway - cell viability counter screen (AID 1159517; calls by dose curve;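 also: HeLa cells carrying an ER stress response element beta-lactamase reporter; series mostly up to about 61 µM; nearly all actives have a fitted effect of over 50% in size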)
Outline: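 ESRE-bla HeLa cells, 1,500 per well, seeded overnight then treated with compounds for 5 hr at 37 C. After the beta-lactamase read, viability in the same wells is measured by CellTiter-Glo luminescence after 30 min at room temperature.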

[7] = qHTS assay to identify small molecule antagonists of the retinoid-related orphan receptor gamma (ROR-gamma) signaling pathway - cell viability counter screen (AID 1159520); also: nearly all actives have a fitted effect of over 50% in size
Outline: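 Tet-on ROR gamma CHO cells were given compounds for 2 hr, then doxycycline hyclate at 1 uM final, and incubated 16 hr at 37 C. Viability was measured as ATP content by CellTiter-Glo luminescence.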

[8] = molecular target: Nuclear receptor ROR-gamma (Homo sapiens) (UniProt P51449); assay: qHTS assay to identify small molecule antagonists of the retinoid-related orphan receptor gamma (ROR-gamma) signaling pathway (AID 1159521)
Outline: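 CHO Tet-on RORγ, RORE-luc reporter. Cpd 2 h pre-incubation, then dox hyclate 1 uM final, 16 h, 37 C/5% CO2. ONE-Glo luminescence; decrease = antagonist.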

[9] = qHTS assay to identify small molecule agonists of the AP-1 signaling pathway - cell viability counter screen (AID 1159525; calls by dose curve; also: nearly all actives have a fitted effect of over 55% in size)
Outline: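 AP-1-bla ME-180 cells in Opti-MEM with 0.5% dialyzed FBS, compound exposure 5 h at 37 C in 15-point titration. Viability read in the same wells as ATP content by CellTiter-Glo luminescence, normalised to tetra-n-octylammonium bromide and DMSO controls.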

[10] = qHTS assay to identify small molecule agonists of the AP-1 signaling pathway (AID 1159526; calls by dose curve)
[11] = molecular target: Retinoic acid receptor RXR-alpha (Homo sapiens) (UniProt P19793); assay: qHTS assay to identify small molecule agonists of the RXR signaling pathway (AID 1159527; calls by dose curve; also: nearly all actives have a fitted effect of over 35% in size)
Outline: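 Read-out: beta-lactamase FRET ratio (405 nm excitation, 460 and 530 nm emission) after 2 hr substrate loading at room temperature. Cells were RXR-alpha-UAS-bla HEK 293T treated with compounds for 16 hr in 2% charcoal-stripped FBS medium.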

[12] = qHTS assay to identify small molecule agonists of the RXR signaling pathway - cell viability counter screen (AID 1159529)
Outline: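 HEK 293T RXRa-bla cells, 2% CS-FBS; 5 h settle; cpd 16 h 37 C, 5% CO2; CellTiter-Glo 30 min RT, luminescence. Tetraoctyl ammonium bromide as positive control.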

[13] = qHTS assay to identify small molecule antagonists of the retinoid acid receptor (RAR) signaling pathway - cell viability counter screen (AID 1159551); also: nearly all actives have a fitted effect of over 35% in size
Outline: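 Following overnight attachment, C3RL4 reporter cells received DMSO-dissolved compounds and then retinol (1 uM final). Six hours later at 37 C, ATP content was measured by CellTiter-Glo luminescence.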

[14] = qHTS assay to identify small molecule antagonists of the retinoic acid receptor (RAR) signaling pathway (AID 1159552; also: nearly all actives have a fitted effect of over 50% in size)
Outline: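 Cells of the C3RL4 line were seeded, incubated overnight, then dosed with compounds in DMSO followed immediately by retinol (1 uM final). Six hours later luciferase detection reagent went in; signal was measured after 30 min at RT.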

[15] = qHTS assay to identify small molecule agonists of the retinoic acid receptor (RAR) signaling pathway (AID 1159553)
Outline: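 Cell line C3RL4, RARE luciferase reporter. Treatment: compounds in DMSO, 6 hr, 37 C, 5% CO2, after overnight plating. Detection: luminescence, 30 min RT after reagent.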

[16] = qHTS assay to identify small molecule antagonists of the estrogen related receptor (ERR) signaling pathway - cell viability counter screen (AID 1224818);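 also: series mostly up to about 46 µM; viability measured after 17.5 h of compound exposure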
Outline: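 Here, ERR cells are plated at 2,000 cells per well, allowed 6 h to attach, and treated with compounds in DMSO for 17.5 h at 37 C. CellTiter-Fluor is then added and fluorescence read after 30 min.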

[17] = qHTS assay to identify small molecule antagonists of the estrogen related receptor signaling pathway with the pleiotropic PPARgamma coactivator (PGC) cell viability counter screen (AID 1224822;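 also: series mostly up to about 46 µM; viability read after 17.5 h compound exposure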)
Outline: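 qHTS format, DMSO compound stocks pin-transferred onto PGC/ERR cells 6 h after plating; 17.5 h exposure at 37 C, then CellTiter-Fluor fluorescence.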

[18] = qHTS assay to identify small molecule antagonists of the estrogen related receptor (ERR) signaling pathway (AID 1224819)
Outline: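 LOPAC library screened for antagonism as reduced One-Glo luminescence in ERR reporter cells (2,000/well). Compounds were added after 6 h pre-incubation and left 18 h at 37C; reading followed a 30 min room-temperature reagent step.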

[19] = qHTS assay to identify small molecule agonists of the estrogen related receptor (ERR) signaling pathway (AID 1224820)
Outline: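 ERR reporter cell line (from NTP), 2,000 cells/well, incubated 6 h before compound addition, then 18 h at 37 C. Luminescence measured 30 min after One-Glo reagent at room temperature.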

[20] = test system: estrogen-related receptor alpha (ERRalpha) with PGC-1alpha coactivator, human; assay: qHTS assay to identify small molecule antagonists of the estrogen related receptor signaling pathway with the pleiotropic PPARgamma coactivator (PGC) (AID 1224821; calls by dose curve)
Outline: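 PGC/ERR reporter cell line, plated 6 h before compound addition, then exposed 18 h at 37 °C. Luciferase activity read by luminescence 30 min after One-Glo addition; decrease indicates antagonism.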

Measured: Potency

Chain of Retinoic acid receptor RXR-alpha (Homo sapiens) (P19793 whole entry, looked up): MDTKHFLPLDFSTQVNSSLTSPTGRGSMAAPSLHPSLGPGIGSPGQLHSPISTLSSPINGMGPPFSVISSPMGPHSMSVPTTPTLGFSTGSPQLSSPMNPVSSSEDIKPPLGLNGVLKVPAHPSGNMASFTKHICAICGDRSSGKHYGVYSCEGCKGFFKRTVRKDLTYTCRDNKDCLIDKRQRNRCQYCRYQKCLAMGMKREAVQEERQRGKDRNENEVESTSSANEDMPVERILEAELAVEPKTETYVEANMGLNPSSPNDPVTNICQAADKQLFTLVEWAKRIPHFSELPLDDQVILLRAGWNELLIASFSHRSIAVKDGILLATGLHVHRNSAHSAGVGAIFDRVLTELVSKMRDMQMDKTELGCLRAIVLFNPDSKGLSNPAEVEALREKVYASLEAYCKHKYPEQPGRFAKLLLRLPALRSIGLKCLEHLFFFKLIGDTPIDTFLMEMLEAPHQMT

NC(=O)c1cn(Cc2c(F)cccc2F)nn1
not listed: [18] | [19] | [20]
inactive: all other assays above

Cc1cccc(C)c1NC(=O)C(C)N (configuration not stated)
inactive: all assays above

O=C1CCCN1C1CCCCC1
not listed: [2] | [16] | [17] | [18] | [19] | [20]
inactive: all other assays above

CC(C)c1cc2c(cc1S(=O)(=O)O)[C@@]1(C)CCC[C@@](C)(C(=O)O)[C@@H]1CC2
not listed: [2] | [16] | [17] | [18] | [19] | [20]
inactive: all other assays above

CCCCOCCOCCOCc1cc2c(cc1CCC)OCO2
not listed: [18] | [19] | [20]
inactive: all other assays above

CCn1ccnc1CC1COc2ccccc2O1 (configuration not stated)
inactive: all assays above

CCN(Cc1ccncc1)C(=O)C(CO)c1ccccc1 (configuration not stated)
not listed: [18] | [19] | [20]
inactive: all other assays above

COc1c(N2C[C@@H]3CCCN[C@@H]3C2)c(F)cc2c(=O)c(C(=O)O)cn(C3CC3)c12
not listed: [1] | [2] | [16] | [17] | [18] | [19] | [20]
inactive: all other assays above
